A number with no mark means an inactive call.
What was measured:
Assay in all cases: log2 ratio of Biotin-Ahx-Ub-VS probe labelling (fragment/DMSO); higher = less target engagement (more negative = stronger competition), active = hit call of the paper (q ≤ 0.05, log2 ratio ≤ -1)
Conditions in all cases: compound concentration: 200 uM; treatment time: 3 h
[1] = biological target: T1, OTUD6B (UniProt Q8N6M0)
T1 sequence (whole entry): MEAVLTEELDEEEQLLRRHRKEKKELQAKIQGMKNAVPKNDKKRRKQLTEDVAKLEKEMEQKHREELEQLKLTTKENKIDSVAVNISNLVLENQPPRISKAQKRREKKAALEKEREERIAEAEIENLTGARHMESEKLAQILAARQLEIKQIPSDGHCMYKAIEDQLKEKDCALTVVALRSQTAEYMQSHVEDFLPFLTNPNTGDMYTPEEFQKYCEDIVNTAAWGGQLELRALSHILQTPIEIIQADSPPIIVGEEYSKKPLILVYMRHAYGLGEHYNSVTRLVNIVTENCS
In short: (§1)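 Triplicate samples of HEK293T lysate, 495 µg each, received fragment at 200 µM or vehicle for 3 h, followed by Biotin-Ahx-Ub-VS (0.5 µM final) for 1 h. After NeutrAvidin enrichment of labelled DUBs and LysC/trypsin digestion, peptides were run by diaPASEF LC-MS/MS. The values are average log2 fragment/vehicle ratios from global-median-normalised Spectronaut label-free quantities, tested by unpaired t-test on proteins having ≥2 unique peptides.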

[2] = biological target: T2, OTUD7B (UniProt Q6GQQ9)
T2 sequence (whole entry): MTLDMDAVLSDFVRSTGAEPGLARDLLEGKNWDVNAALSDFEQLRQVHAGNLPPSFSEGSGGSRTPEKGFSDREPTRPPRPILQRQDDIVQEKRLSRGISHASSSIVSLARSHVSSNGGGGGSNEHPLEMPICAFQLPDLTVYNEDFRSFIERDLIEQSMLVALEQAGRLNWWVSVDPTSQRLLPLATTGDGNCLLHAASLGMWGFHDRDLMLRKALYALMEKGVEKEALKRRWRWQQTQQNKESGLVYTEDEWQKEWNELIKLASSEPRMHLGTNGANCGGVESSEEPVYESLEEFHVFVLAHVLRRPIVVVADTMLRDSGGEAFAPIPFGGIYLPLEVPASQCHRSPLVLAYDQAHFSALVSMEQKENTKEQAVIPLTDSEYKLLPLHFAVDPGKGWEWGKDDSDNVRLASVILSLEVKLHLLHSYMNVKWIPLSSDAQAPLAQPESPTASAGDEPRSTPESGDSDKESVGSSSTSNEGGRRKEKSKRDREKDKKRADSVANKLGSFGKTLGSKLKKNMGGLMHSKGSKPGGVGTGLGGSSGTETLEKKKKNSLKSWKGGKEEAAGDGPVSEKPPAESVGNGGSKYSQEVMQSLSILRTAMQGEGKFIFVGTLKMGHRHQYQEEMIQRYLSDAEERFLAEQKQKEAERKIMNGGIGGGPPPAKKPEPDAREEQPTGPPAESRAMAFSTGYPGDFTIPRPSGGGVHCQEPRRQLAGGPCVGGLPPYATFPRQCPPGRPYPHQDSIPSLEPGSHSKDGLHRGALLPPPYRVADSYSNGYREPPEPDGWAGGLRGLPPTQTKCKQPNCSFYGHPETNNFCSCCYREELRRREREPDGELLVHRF
In short: as §1

[3] = biological target: PRPF8 (UniProt Q6P2Q9)
In short: as §1

[4] = biological target: T3, PSMD7 (UniProt P51665)
T3 sequence (whole entry): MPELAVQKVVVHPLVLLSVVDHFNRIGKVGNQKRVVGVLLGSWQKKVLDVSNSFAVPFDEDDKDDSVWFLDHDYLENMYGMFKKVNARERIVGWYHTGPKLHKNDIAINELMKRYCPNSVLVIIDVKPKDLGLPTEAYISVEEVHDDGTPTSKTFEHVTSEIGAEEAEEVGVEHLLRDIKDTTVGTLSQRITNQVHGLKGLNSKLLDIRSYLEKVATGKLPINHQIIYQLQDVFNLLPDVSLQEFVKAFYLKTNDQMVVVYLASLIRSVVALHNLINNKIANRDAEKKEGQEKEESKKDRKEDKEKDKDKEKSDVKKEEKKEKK
In short: as §1

[5] = biological target: UCHL1 (UniProt P09936)
Chain of UCHL1 (P09936 whole entry, looked up): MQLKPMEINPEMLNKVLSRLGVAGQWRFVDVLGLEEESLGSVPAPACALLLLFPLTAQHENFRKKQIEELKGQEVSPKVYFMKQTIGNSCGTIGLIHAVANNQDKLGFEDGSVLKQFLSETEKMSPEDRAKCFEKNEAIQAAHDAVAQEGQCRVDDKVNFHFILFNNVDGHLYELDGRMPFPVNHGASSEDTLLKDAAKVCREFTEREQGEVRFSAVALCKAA
In short: as §1

[6] = biological target: T4, UCHL3 (UniProt P15374)
T4 sequence (whole entry): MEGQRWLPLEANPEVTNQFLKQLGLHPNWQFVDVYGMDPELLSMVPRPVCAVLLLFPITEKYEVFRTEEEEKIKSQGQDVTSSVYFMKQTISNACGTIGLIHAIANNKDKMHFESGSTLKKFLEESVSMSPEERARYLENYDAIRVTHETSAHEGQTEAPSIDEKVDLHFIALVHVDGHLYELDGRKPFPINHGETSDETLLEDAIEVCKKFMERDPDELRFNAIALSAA
In short: as §1

[7] = biological target: T5, UCHL5 (UniProt Q9Y5K5)
T5 sequence (whole entry): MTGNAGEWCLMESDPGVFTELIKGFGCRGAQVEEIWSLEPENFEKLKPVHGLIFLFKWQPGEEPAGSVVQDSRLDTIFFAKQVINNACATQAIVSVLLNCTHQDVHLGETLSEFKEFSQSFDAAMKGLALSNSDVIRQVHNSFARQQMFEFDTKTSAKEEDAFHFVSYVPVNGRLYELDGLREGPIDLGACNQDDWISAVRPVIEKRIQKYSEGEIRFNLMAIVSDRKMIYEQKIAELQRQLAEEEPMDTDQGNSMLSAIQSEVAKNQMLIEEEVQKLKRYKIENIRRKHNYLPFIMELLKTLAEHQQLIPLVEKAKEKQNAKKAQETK
In short: as §1

[8] = biological target: USP10 (UniProt Q14694)
Chain of USP10 (Q14694 whole entry): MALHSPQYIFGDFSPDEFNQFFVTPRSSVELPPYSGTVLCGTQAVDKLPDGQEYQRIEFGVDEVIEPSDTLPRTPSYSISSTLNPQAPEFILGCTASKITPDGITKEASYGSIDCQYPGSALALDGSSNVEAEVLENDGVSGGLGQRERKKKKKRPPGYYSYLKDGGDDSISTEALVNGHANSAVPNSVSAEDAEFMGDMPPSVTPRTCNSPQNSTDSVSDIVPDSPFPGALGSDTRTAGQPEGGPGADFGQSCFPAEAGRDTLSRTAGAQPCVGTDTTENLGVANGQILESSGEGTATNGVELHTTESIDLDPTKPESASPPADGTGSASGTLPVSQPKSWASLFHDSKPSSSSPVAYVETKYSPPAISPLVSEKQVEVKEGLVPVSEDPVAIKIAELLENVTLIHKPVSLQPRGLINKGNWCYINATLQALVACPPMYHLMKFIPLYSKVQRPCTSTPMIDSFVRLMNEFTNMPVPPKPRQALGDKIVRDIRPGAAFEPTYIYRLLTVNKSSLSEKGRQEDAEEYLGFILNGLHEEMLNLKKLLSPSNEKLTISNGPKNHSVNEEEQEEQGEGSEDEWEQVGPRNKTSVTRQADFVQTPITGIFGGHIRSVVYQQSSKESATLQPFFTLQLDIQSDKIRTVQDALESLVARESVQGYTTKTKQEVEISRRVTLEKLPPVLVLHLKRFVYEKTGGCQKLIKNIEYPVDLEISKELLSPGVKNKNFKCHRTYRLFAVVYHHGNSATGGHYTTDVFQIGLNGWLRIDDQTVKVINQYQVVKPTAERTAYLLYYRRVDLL
In short: as §1

[9] = biological target: T6, USP15 (UniProt Q9Y4E8)
T6 sequence (whole entry): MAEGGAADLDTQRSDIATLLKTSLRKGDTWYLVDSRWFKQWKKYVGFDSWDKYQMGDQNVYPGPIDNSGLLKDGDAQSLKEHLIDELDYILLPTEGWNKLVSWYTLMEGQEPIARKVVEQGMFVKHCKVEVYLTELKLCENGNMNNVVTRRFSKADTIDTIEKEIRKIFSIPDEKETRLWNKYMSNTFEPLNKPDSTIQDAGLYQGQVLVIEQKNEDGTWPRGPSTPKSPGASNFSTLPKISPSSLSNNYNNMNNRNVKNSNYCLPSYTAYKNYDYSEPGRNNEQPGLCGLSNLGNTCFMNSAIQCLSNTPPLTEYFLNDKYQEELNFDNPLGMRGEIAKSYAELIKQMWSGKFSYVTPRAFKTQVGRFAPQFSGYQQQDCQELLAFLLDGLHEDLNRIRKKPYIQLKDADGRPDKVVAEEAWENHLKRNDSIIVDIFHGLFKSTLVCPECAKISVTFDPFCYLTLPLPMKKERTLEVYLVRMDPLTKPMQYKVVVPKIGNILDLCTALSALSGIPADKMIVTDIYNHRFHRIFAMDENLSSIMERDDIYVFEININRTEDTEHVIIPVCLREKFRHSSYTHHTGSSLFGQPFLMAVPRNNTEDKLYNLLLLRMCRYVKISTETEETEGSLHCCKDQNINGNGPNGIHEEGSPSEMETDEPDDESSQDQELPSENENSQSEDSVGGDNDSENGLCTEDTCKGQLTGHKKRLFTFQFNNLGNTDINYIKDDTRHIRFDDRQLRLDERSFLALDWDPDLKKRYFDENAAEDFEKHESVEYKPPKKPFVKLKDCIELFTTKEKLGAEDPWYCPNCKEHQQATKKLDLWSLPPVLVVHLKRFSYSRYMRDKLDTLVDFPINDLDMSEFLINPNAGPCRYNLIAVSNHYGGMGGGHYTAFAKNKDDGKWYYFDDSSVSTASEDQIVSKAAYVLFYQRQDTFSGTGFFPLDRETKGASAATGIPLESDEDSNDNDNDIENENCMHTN
In short: as §1

[10] = biological target: USP16 (UniProt Q9Y5T5)
Chain of USP16 (Q9Y5T5 whole entry, looked up): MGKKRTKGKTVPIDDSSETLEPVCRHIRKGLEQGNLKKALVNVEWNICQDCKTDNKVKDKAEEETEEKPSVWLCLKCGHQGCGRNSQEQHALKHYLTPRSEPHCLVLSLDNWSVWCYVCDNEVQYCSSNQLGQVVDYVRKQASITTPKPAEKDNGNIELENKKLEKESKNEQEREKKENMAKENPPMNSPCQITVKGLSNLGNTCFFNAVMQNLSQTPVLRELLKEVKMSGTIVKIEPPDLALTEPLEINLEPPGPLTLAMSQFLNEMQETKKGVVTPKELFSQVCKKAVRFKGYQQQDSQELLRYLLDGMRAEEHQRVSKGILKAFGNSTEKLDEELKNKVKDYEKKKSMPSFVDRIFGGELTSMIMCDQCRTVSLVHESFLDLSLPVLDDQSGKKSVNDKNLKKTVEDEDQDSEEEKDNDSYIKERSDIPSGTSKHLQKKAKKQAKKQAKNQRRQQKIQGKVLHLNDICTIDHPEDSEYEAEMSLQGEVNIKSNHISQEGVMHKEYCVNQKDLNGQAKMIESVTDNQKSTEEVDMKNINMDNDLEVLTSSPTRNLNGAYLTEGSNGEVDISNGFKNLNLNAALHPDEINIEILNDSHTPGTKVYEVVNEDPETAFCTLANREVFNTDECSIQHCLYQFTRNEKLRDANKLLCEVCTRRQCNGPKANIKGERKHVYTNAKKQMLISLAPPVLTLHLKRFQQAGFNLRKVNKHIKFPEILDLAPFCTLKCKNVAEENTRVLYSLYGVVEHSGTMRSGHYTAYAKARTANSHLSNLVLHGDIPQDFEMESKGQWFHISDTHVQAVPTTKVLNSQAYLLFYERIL
In short: as §1

Cc1ccc(N(CCC#N)C(=O)CCl)cc1C
log2 ratio of Biotin-Ahx-Ub-VS probe labelling [1]: -0.133 | log2 ratio of Biotin-Ahx-Ub-VS probe labelling [2]: -1.99 (active) | log2 ratio of Biotin-Ahx-Ub-VS probe labelling [3]: 0.0257 | log2 ratio of Biotin-Ahx-Ub-VS probe labelling [4]: -0.41 | log2 ratio of Biotin-Ahx-Ub-VS probe labelling [5]: -1.31 (active) | log2 ratio of Biotin-Ahx-Ub-VS probe labelling [6]: 0.292 | log2 ratio of Biotin-Ahx-Ub-VS probe labelling [7]: -0.157 | log2 ratio of Biotin-Ahx-Ub-VS probe labelling [8]: -0.00551 | log2 ratio of Biotin-Ahx-Ub-VS probe labelling [9]: -0.234 | log2 ratio of Biotin-Ahx-Ub-VS probe labelling [10]: -0.0509
